Assay results as given in publication PMC5540273 (PLoS ONE, 2017).

Legend:
Conditions in all cases: concentration: 1 μM, replicates: in singlicate; n = 1
[1] = test system: AAK1
[2] = test system: ABL1-nonphosphorylated
[3] = test system: ABL1-phosphorylated
[4] = test system: ABL2
[5] = test system: ACVR1B
[6] = test system: ACVR1
[7] = test system: ACVR2A
[8] = test system: ACVR2B
[9] = test system: ACVRL1
[10] = test system: T1, ADCK3
T1 construct: gene CABC1

[11] = test system: ADCK4
[12] = test system: AKT1
[13] = test system: AKT2
[14] = test system: AKT3
[15] = test system: ALK
[16] = test system: T2, AMPK-alpha1
T2 construct: gene PRKAA1

[17] = test system: T3, AMPK-alpha2
T3 construct: gene PRKAA2
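Also: KINOMEscan kinase panel screen.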

SMILES | %Inh [1] [%] | %Inh [2] [%] | %Inh [3] [%] | %Inh [4] [%] | %Inh [5] [%] | %Inh [6] [%] | %Inh [7] [%] | %Inh [8] [%] | %Inh [9] [%] | %Inh [10] [%] | %Inh [11] [%] | %Inh [12] [%] | %Inh [13] [%] | %Inh [14] [%] | %Inh [15] [%] | %Inh [16] [%] | %Inh [17] [%]
CC(C)(C)c1ccc(C(=O)Nc2cn3cc(Cl)ccc3n2)cc1 | 0 | 35 | 0 | 0 | 0 | 0 | 0 | 9 | 0 | 5 | 0 | 5 | 0 | 0 | 3 | 0 | 16
Fc1cc(Cl)ccc1Nc1ccnc2cc(-c3ccc(CN4CCCCC4)o3)ccc12 [GW560116] | 1 | 47 | 49 | 14 | 0 | 5 | 0 | 52 | 0 | 0 | 38 | 0 | 0 | 0 | 4 | 0 | 0
O=S(=O)(c1ccc(-c2ccnc3[nH]ccc23)cc1)N1CCCC1 [GSK846226] | 60 | 0 | 0 | 0 | 0 | 24 | 0 | 0 | 0 | 7 | 21 | 0 | 0 | 0 | 10 | 0 | 0
CS(=O)(=O)c1ccc(-c2nc3n(c2-c2ccncc2)CCC3)cc1 [SKF-105942] | 14 | 0 | 8 | 9 | 0 | 10 | 0 | 0 | 0 | 11 | 58 | 0 | 100 | 0 | 28 | 24 | 0
O=C(Nc1n[nH]c2cc(-c3cccc(F)c3F)ccc12)C1CC1 [SB-733894] | 100 | 45 | 40 | 0 | 21 | 24 | 17 | 18 | 29 | 6 | 0 | 0 | 0 | 1 | 0 | 0 | 0
O=c1cc(N2CCOCC2)nc2n(Cc3cccc(Cl)c3Cl)ccn12 [GSK2286295] | 6 | 0 | 0 | 3 | 0 | 0 | 0 | 3 | 0 | 27 | 6 | 0 | 13 | 10 | 48 | 0 | 16
Cc1cc(NCC(c2ccccc2)c2ccccc2)nc(NCc2ccc(C(F)(F)F)cc2)n1 [GW497681] | 0 | 0 | 0 | 0 | 0 | 0 | 0 | 0 | 0 | 10 | 86 | 0 | 0 | 0 | 3 | 0 | 0
CCn1c(-c2ccccn2)nc2cnccc21 [SB-736398] | 0 | 0 | 4 | 0 | 0 | 18 | 0 | 0 | 0 | 56 | 6 | 0 | 19 | 0 | 34 | 5 | 10
COC(=O)c1c(-c2ccccc2)c2cc(C(=O)O)ccc2c(=O)n1Cc1ccccc1 | 3 | 77 | 7 | 7 | 9 | 0 | 36 | 0 | 20 | 0 | 0 | 0 | 0 | 1 | 0 | 0 | 7
Cc1nnc(-c2ccc3occ(-c4ccc(S(C)=O)cc4)c3c2)[nH]1 (stereo not drawn) | 25 | 17 | 0 | 7 | 0 | 0 | 23 | 14 | 0 | 0 | 0 | 5 | 4 | 0 | 0 | 99.1 | 6
CCCc1ccc(S(=O)(=O)NC2CCN(c3ccnc(Nc4ccc(F)cc4)n3)C2)cc1 (stereo not drawn) [GSK1379715] | 1 | 0 | 0 | 6 | 0 | 16 | 0 | 0 | 0 | 14 | 34 | 0 | 100 | 0 | 32 | 6 | 0
COc1cc2nccc(Nc3ccc(NC(=O)c4ccc(C)cc4)c(O)c3)c2cc1OC.Cl [GW440132] | 12 | 28 | 0 | 16 | 13 | 0 | 0 | 0 | 0 | 10 | 41 | 0 | 1 | 0 | 6 | 0 | 0
